Source: PubChem (several laboratories)
Wnt bcat act – activates Wnt/beta-catenin signaling in a reporter cell assay | activation, % at 9.35 µM | activator, plate reader | 1.2% of 300,000 active; in the data active = activation above about 30%, passing the limit was not always enough; inconclusive = no clear call, values can overlap the other calls;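 also: 0% = neutral control wells and 100% = positive control wells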
HSF1 inhib – HSF1 inhibition; NIH3T3-HGL HSE-luciferase, MG132-induced, luminescence 8 h; stronger effect = lower value; activity change, negative = inhibition, % at 7.5 µM (by protocol); 0.77% of 300,000 active; AID 2098;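 active = more than half of replicate wells show activity change below -50%, luminescence cut by over half; inconclusive = some wells, but at most half, below -50%; inactive = no replicate well below -50%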;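 also: luciferase reports HSF-1 transcriptional activity via heat shock element; 0% = median of DMSO wells and -100% = zero luminescence signal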
esBAF inh – SWI/SNF esBAF complex inhibition; mouse ES cells, Bmi1-luciferase knock-in reporter, 24 h; 100% = twice the neutral-well signal; 2% of 350,000 active; reporter increase, % at 12.5 µM; in the data active = activation above about 40%; inconclusive = no clear call, values can overlap the other calls;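 also: 0% = median of the plate's neutral control wells and 100% = double that signal; a rise in the Bmi1 reporter signal indicates esBAF inhibition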
HSF-1 act – increases HSF-1 driven luciferase reporter signal; AID 504408; 1.7% of 300,000 active; activation, % at 9 µM; NIH3T3-HGL HSF-1 luciferase reporter, MG132, 8 h; 100% = twice DMSO control signal;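 active = mean replicate activation of at least 50% with a set share of replicates each reaching 50%; inconclusive = only one of those two conditions met; inactive = mean below 50% and too few replicates reaching it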;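 also: 0% = median of the neutral control wells and 100% = twice that signal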
SMARCA2 activ – increases SMARCA2 function in MMTV reporter cells; MG213 cells, MMTV-luciferase reporter, dexamethasone, overnight; activation, % at 9.1 µM; 1% of 370,000 active; in the data active = activation above about 7.8%;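 also: 0% = vehicle wells and 100% = reference activator wells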
MITF act – increases MITF-driven TRPM1 promoter luciferase signal; activation, % at 12.5 µM; 0.75% of 300,000 active; AID 588334; SK-MEL-5 TRPM1-promoter luciferase, 24 h; % of positive control, neutral wells = 0;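 active = mean activation of at least 80% with every replicate also reaching 80%; inconclusive = mean reaches 80% but some replicate falls short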;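 also: 0% = neutral control wells and 100% = parthenolide positive control wells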
The depositor's hits bear a star; ? = inconclusive; · = no result given. The list is not random: actives were taken first. Their share in the collection is about 4.3%.

SMILES	Wnt bcat act	HSF1 inhib	esBAF inh	HSF-1 act	SMARCA2 activ	MITF act
Cc1[nH]n(-c2ccccc2)c(=O)c1C(c1ccc(C(=O)O)cc1)c1c(C)[nH]n(-c2ccccc2)c1=O	-1	2	·	8	-1	-4
C[C@@H]1CN([C@@H](C)CO)C(=O)c2cccc(NC(=O)c3cnccn3)c2O[C@H]1CN(C)Cc1ccc(C(=O)Nc2ccccc2N)cc1	·	·	-11	·	·	·
O=C(Nc1ccc2c(c1)Cc1ccccc1-2)c1ccccc1F	49*	22	·	45	3	·
COc1ccc(C2CC(c3ccc(Br)cc3)=NN2C(=S)Nc2ccccc2)cc1 (stereo not given)	6	-4	45*	-6	1	36
Cc1cccc(C(=O)Oc2ccc(/C=N/NC(=O)c3ccccc3O)cc2)c1	-1	53	·	55*	1	58
COc1ccc(CN(C)C[C@H]2Oc3ccc(NS(=O)(=O)c4ccc(F)cc4)cc3C(=O)N([C@@H](C)CO)C[C@H]2C)cc1	·	·	-1	·	·	·
COC(=O)c1ccc(N=c2sc(C(=O)OC)cc(=O)n2C)cc1	3	·	-4	·	0	-12
O=C(Nc1scc(-c2ccccc2)c1C(=O)O)c1ccco1	10	4	27	-2	0	13
O=C(COc1ccccc1C(=O)c1cnn(-c2ccccc2)c1)Nc1ccccc1	?	5	49*	6	6	64
CC(C)(C)c1nnc(N/N=C/c2cc(Br)ccc2O)n(N)c1=O	33*	-1	·	4	-2	-67
CCOC(=O)C1CCN(c2c(Nc3ccc4c(c3)OCCO4)c(=O)c2=O)CC1	-4	-54*	-34	-58	-4	7
Cc1csc(NC(=O)c2ccc(COc3ccccc3)o2)n1	27	7	63*	18	-3	48
CCOC(=O)CCSc1nc(C)c2cc(C)c(C)cc2n1	11	5	12	4	3	12
CNC[C@@H]1Oc2ccc(NC(=O)CCCN(C)C)cc2C(=O)N([C@@H](C)CO)C[C@@H]1C	·	·	-3	·	·	·
Cc1ccc(NC(=O)c2ccccc2F)c(NC(=O)c2ccccc2F)c1	26	3	58*	24	7	·
Cc1ccsc1/C=C/C1=NCCCN1C	-3	-61*	-6	-69	-5	-5
CCC(=O)Nc1c(S(=O)(=O)c2ccccc2)c2nc3ccccc3nc2n1C(C)c1ccccc1 (stereo not given)	-1	41	·	83*	-4	7
COCC(=O)N1[C@H](C#N)[C@H](c2ccc(C3=CCCCC3)cc2)[C@@H]1CO	·	·	1	·	·	·
CN(C)/C=C(\C#N)C(=O)Nc1ccc(F)cc1	·	3	39	6	5	56
O=C(NCCO)c1ccc2c3n(nc2c1)-c1ccc(Cl)cc1CO3	51*	20	68*	3	4	84*
CC(C)(C)c1ccc(-c2noc(-c3ccno3)n2)cc1	-3	22	26	22	3	118*
O=S(=O)(Nc1ccccc1O)c1cccc2cccnc12	-2	36	·	78*	0	-4
COc1ccc(NC(=O)c2cc(-c3cc(Cl)ccc3O)n[nH]2)c(OC)c1	-1	-81*	-3	-86	1	8
C(=N\Nc1nc2ccccc2[nH]1)/c1ccc2ncccc2c1	8	15	-33	41	-7	·
Cn1nnnc1SCc1ccc(C(=O)Nc2ccc(Br)cc2)cc1	·	16	72*	11	3	30
SMILES	Wnt bcat act	HSF1 inhib	esBAF inh	HSF-1 act	SMARCA2 activ	MITF act
CO[C@H]1CN(C)C(=O)c2cc(NS(=O)(=O)c3cn(C)cn3)ccc2OC[C@H](C)N(C)C[C@H]1C	·	·	2	·	·	·
COc1ccc(S(=O)(=O)Nc2ccc3c(c2)C(=O)N([C@@H](C)CO)C[C@@H](C)[C@H](CN(C)C(=O)c2ccccc2)OCCCC[C@@H](C)O3)cc1	·	·	7	·	·	·
COc1ccc(S(=O)(=O)N(C)C[C@H]2OCCCC[C@H](C)Oc3ccc(NC(=O)CCCN(C)C)cc3C(=O)N([C@@H](C)CO)C[C@@H]2C)cc1	·	·	-4	·	·	·
CC(=O)Nc1ccc(N/C=C/C(=O)C(C)(C)C)cc1	·	35	8	63*	-2	16
Cc1ccc(C)c(N2CCN(C(=O)CCc3nc(-c4ccccc4Br)no3)CC2)c1	8	·	43*	·	2	59
CCCC(=O)N1CCN(c2nc3ccccc3s2)CC1	0	28	-4	46	4	96*
COc1ccc(C2c3[nH]c4ccccc4c3CCN2C(=O)c2ccc(=O)n(C)n2)c(F)c1 (stereo not given)	·	5	·	17	-1	7
COc1cc(-c2cnc3c(NC(C)=O)cc(-c4ccc(N5CCN(C)CC5)cc4)cn23)cc(OC)c1OC	-11	·	-17	·	-4	·
O=C(c1ccccc1)c1ccc(Cn2cc(-c3ccccc3)nn2)cc1	3	22	15	17	-2	29
COc1ccc(NC(=O)c2cc3sccc3n2Cc2ccc(F)cc2)cc1OC	17	-1	65*	25	4	55
O=C(CN1CCN(CC(=O)Nc2ccccc2Cl)CC1)Nc1ccc2c(c1)OCCO2	·	-1	0	-2	-1	5
C[C@@H]1CN([C@H](C)CO)C(=O)Cc2cc(NS(=O)(=O)c3ccccc3)ccc2O[C@@H]1CN(C)CC1CCCCC1	·	·	-2	·	·	·
Cc1cc(=O)n2c(nc3ccccc32)[nH]1	·	0	·	4	-2	8
CCn1c(/C=C/c2ccc(O)c(O)c2)nc2ccccc2c1=O	3	7	-15	25	5	-13
O=C(COC(=O)c1ccccc1-n1cnnn1)c1ccc(F)cc1	15	-53*	30	-57	5	50
CCNC(=O)C[C@H]1CC[C@@H]2[C@@H](COc3ccc(NC(=O)C4CCOCC4)cc3C(=O)N2C)O1	·	·	2	·	·	·
Cc1c(NC(=O)C2CC(c3ccc(F)cc3)=NO2)c(=O)n(-c2ccccc2)n1C (stereo not given)	-3	-84*	-3	-88	2	·
CSc1cccc(NC(=O)c2[nH]c(C)c(C(C)=O)c2C)c1	19	17	65*	29	5	133*
Cc1ccc2[nH]c(O)c(N=Nc3ccccc3C)c2c1	0	-63*	13	-71	0	-1
Cc1nc(N)sc1-c1csc(Nc2cccc(O)c2)n1	5	-41	1	-47	2	29
Oc1ccc(-c2csc(-c3cccnc3)n2)cc1O	15	26	·	42	0	23
CS(=O)(=O)N1C[C@H](O)COC[C@@H]2O[C@@H](CC(=O)NCCc3ccncc3)CC[C@H]21	·	·	-3	·	·	·
CC(C)Cc1ccc(/C=C/C(=O)NC2CC2)cc1	54*	14	49*	41	5	80
CCC(=O)Nc1ccc2c(c1)Cc1cc(NC(=O)CC)ccc1-2	2	6	16	13	-1	2
